Screening results deposited in PubChem BioAssay by The Scripps Research Institute Molecular Screening Center.
PPARg SRC3 recr – PPARgamma-driven SRC-3 recruitment agonism. biochemical PPARgamma/SRC-3 coactivator recruitment assay. 0.26% of 200,000 active. activation, % at 8 µM; in the data active means activation above about 23%;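 further: 0% = DMSO and 100% = reference agonist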
Target sequence (P37231 whole entry, looked up): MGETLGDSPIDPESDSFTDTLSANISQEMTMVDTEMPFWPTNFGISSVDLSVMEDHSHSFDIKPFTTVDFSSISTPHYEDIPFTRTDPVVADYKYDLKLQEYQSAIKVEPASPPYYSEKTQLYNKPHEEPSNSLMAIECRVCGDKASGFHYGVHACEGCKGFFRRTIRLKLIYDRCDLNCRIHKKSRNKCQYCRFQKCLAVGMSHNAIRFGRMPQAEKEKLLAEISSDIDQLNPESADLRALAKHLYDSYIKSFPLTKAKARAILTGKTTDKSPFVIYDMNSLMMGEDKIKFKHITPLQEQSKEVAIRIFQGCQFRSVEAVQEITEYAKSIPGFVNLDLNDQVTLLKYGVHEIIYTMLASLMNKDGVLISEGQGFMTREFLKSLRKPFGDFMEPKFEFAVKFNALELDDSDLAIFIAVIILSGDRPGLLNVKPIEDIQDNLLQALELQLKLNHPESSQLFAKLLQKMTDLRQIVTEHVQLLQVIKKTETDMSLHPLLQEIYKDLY
PPARg SRC2 recr – PPARgamma-driven SRC-2 recruitment agonism; P37231; activation, % at 8 µM; 0.34% of 200,000 active; PPARgamma LBD-SRC-2 recruitment, biochemical;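 further: 0% = vehicle and 100% = reference agonist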
SRC1 TRFRET art – flags TR-FRET format artefacts in PPARgamma SRC-1 recruitment agonist screen. 0.34% of 99,000 active. TR-FRET detection artefact counter-screen, emission ratio; hits give high values. AID 1051. TR-FRET ratio at 8 µM; in the data active means TR-FRET ratio above about 2300
SRC3 TRFRET art – TR-FRET artefact, counter-screen to PPARgamma/SRC-3 agonist assay. PPARgamma/SRC-3 format; hits give high values. TR-FRET ratio at 8 µM. 0.39% of 99,000 active. AID 1048; in the data active means TR-FRET ratio above about 2000
PPARg SRC1 recr – agonists of human PPARgamma SRC-1 coactivator recruitment; P37231; PPARgamma-SRC-1 coactivator recruitment biochemical assay; activation, % at 8 µM; 0.41% of 200,000 active; AID 631; in the data active means activation above about 19%;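 further: 0% = DMSO and 100% = reference agonist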
SRC2 TRFRET art – TR-FRET artefact, counter-screen to PPARgamma/SRC-2 agonist assay; TR-FRET ratio at 8 µM; hits give high values; AID 1049; 0.4% of 200,000 active; in the data active means TR-FRET ratio above about 2000
PPARg SRC2 conf – confirmation of agonists of SRC-2 recruitment by human PPARgamma; 52% of 790 active; shares compounds with PPARg SRC3 recr; biochemical SRC-2 recruitment by PPARgamma; activation, % at 8 µM;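 further: 0% = vehicle alone and 100% = reference agonist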
PPARg SRC1 ag – human PPARgamma SRC-1 recruitment agonism, confirmation | shares compounds with PPARg SRC3 recr | PPARgamma–SRC-1 coactivator recruitment biochemical assay | activation, % at 8 µM | 43% of 790 active; in the data active means activation above about 20%;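 further: 0% = vehicle wells and 100% = reference agonist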
PPARg SRC3 ag – human PPARgamma SRC-3 recruitment agonism, confirmation. shares compounds with PPARg SRC3 recr. biochemical PPARgamma-SRC-3 coactivator recruitment, agonist mode. activation, % at 8 µM. 29% of 790 active; in the data active means activation above about 24%;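 further: 0% = vehicle wells and 100% = reference agonist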
Starred values were filed as active, the others as inactive; nt = no result shown. Rows were chosen to be rich in hits. Some 0.9% of all compounds tested hit in one or more screens of this group. Unless noted, no stated cut-off is given here; in the data, active means activation above about 22%; inactive means the rest.

SMILES	PPARg SRC3 recr	PPARg SRC2 recr	SRC1 TRFRET art	SRC3 TRFRET art	PPARg SRC1 recr	SRC2 TRFRET art	PPARg SRC2 conf	PPARg SRC1 ag	PPARg SRC3 ag
COC(=O)c1ccc2c(c1)NC(=O)CS2	-2	7	1887	1558	2	1672	nt	nt	nt
Cc1ccc(NC(=O)CSc2nc3ccccc3c3nc(CCc4c(C)n[nH]c4C)nn23)cc1F	22	6	nt	nt	25*	1631	2	-1	2
COC(=O)c1ccc(N2CCN(C)CC2)c(NC(=O)c2cc3ccccc3o2)c1	-8	-7	nt	nt	-3	1388	nt	nt	nt
COc1ccc(C2=NN(C(N)=S)C(c3ccccc3)C2)cc1 (stereo not given)	29*	53*	3172*	3054*	57*	2602*	59*	48*	41*
Cc1ccc(Sc2c(C=O)c3ccccc3n2C)cc1	-1	9	nt	nt	7	1743	nt	nt	nt
O=C(C1=C(O)C(=O)N(c2ccccc2)C1c1ccc([N+](=O)[O-])cc1)c1cccs1 (stereo not given)	7	8	2021	1429	6	1661	nt	nt	nt
COC(=O)c1sccc1NC(=O)c1cc(-c2cccc(C)c2)nc2ccccc12	13	26*	nt	nt	9	2058*	2	5	2
COc1ccc(F)cc1C(=O)C1CCCN(C(=O)c2ocnc2C)C1 (stereo not given)	0	1	1675	1577	-6	1656	nt	nt	nt
CCOC(=O)c1c(NC(=O)CSc2nnc(-c3c[nH]c4ccccc34)n2CCOC)sc2c1CCCCC2	8	0	1650	1556	-1	1477	nt	nt	nt
O=C(Cc1nc2ccccc2[nH]c1=O)c1ccccc1	8	5	1925	1680	22*	1531	nt	nt	nt
CCCC(=Nc1ccc(N)cc1)C1=C(O)C(C(=O)OC)C(C)(C)CC1=O (stereo not given)	27*	19	nt	nt	9	1541	3	1	2
COc1ccc(C2CC(c3ccc(Br)cc3)=NN2C(=S)Nc2ccccc2)cc1 (stereo not given)	22	26*	2916*	2737*	28*	2406*	44*	39*	26*
CC(NC(=S)NCc1ccccc1)C12CC3CC(CC(C3)C1)C2 (stereo not given)	-4	-6	1737	1591	-7	1561	nt	nt	nt
Cc1cc(C)nc(/N=c2/ssnc2Cl)c1	28*	-4	nt	nt	9	1451	nt	nt	nt
Cn1cccc1/C=C1\Cc2ccccc2C1=O	14	24*	2340*	1490	19	1747	0	-2	0
Cc1ccc(C2C(C(=O)c3cccs3)=C(O)C(=O)N2c2nnc(C)s2)cc1 (stereo not given)	7	12	2419*	2078*	23*	2089*	20	17	14
COc1ccc(NC(=O)/C=C/c2cc(Br)ccc2OC)cc1	0	-3	nt	nt	0	1651	nt	nt	nt
Cn1c(=O)cc(SCC(=O)Nc2ccccn2)c2ccccc21	65*	59*	nt	nt	45*	2585*	34*	24*	27*
COc1cccc(C2C(C(=O)c3cc4cccc(OC)c4o3)=C(O)C(=O)N2c2cc(C)on2)c1OC (stereo not given)	45*	35*	nt	nt	33*	2236*	41*	28*	26*
CC(C)(C)OC(=O)N1CCN(c2ccc([N+](=O)[O-])cc2)CC1	1	3	1718	1293	5	1598	nt	nt	nt
COc1ccccc1-c1nnc(SC2CCc3ccccc3NC2=O)s1 (stereo not given)	42*	69*	nt	nt	31*	2323*	49*	39*	33*
Cn1c(=O)cc(SCC(=O)N2CCCC2)c2ccc(Cl)cc21	87*	87*	nt	nt	72*	3299*	42*	29*	30*
O=C(COC(=O)c1ccccc1C(=O)c1ccccc1)NCCc1ccccc1	6	5	1888	1639	21*	1651	nt	nt	nt
COc1ccc(C(=O)Nc2nc3ccc4nc(C)sc4c3s2)cc1	56*	14	nt	nt	67*	1790	45*	29*	27*
O=C(CSc1nnc(-c2cccs2)n1-c1ccccc1)Nc1ccccc1	31*	64*	nt	nt	46*	1837	20	17	9
SMILES	PPARg SRC3 recr	PPARg SRC2 recr	SRC1 TRFRET art	SRC3 TRFRET art	PPARg SRC1 recr	SRC2 TRFRET art	PPARg SRC2 conf	PPARg SRC1 ag	PPARg SRC3 ag
Cc1nnc(N2C(=O)C(O)=C(C(=O)c3ccco3)C2c2ccc(C(C)(C)C)cc2)s1 (stereo not given)	42*	28*	nt	nt	31*	2126*	39*	31*	25*
Cc1c(Cl)cccc1NC(=O)CCCn1nc([N+](=O)[O-])cc1C	2	14	2085	1427	7	2111*	nt	nt	nt
C(=Nc1cccc2c(N=Cc3ccco3)cccc12)c1ccco1	20	22*	2290	1941	26*	1870	9	6	6
COC(=O)c1cc2c(-c3ccccc3)c(C)c3ccccn3c-2c1C(=O)OC	29*	16	nt	nt	17	1968	8	14	4
Cc1ccc(N=Cc2sc(O)c3ccccc23)cc1	19	29*	nt	nt	25*	1560	-4	-3	-1
COC(=O)[C@@H]1CC[C@H](C)[C@@H](c2ccc(C)cc2)N1C(=O)c1ccc(/C=N/OCC[C@@H]2C=C[C@H](OC(C)=O)[C@@H](COC(C)=O)O2)cc1	-4	-5	1644	1379	-2	1330	nt	nt	nt
CC(=O)N1CCc2cc(N=NC3=C(O)CC(C)(C)CC3=O)ccc21	2	6	1879	1774	1	1655	nt	nt	nt
Cc1ccc(Sc2c(O)c3ccccc3n(C)c2=O)cc1	16	26*	2302	2226*	24*	2048*	22*	13	14
CCOC(=O)C1CCCN(CC(=O)Nc2c(C(=O)OC)[nH]c3ccc(Br)cc23)C1 (stereo not given)	42*	40*	nt	nt	26*	2688*	34*	23*	24*
Cc1noc(C)c1C(=O)N1CCCC(C(=O)c2cccc(C(F)(F)F)c2)C1 (stereo not given)	1	7	1954	1672	9	1545	nt	nt	nt
Cc1ccc(NC(=O)/C(C#N)=C(\N)C(Cl)(Cl)Cl)nc1	6	5	2295	1577	0	1564	nt	nt	nt
CC(=O)Nc1ccc(N/C=C/C(=O)c2ccco2)cc1	-2	5	nt	nt	3	1573	nt	nt	nt
O=C(CSc1ccc(Cl)cc1)NNC(=O)c1cccnc1	2	5	1516	1452	-4	1350	nt	nt	nt
CCOC(=O)c1sc(-c2ccc(Br)cc2)cc1N	6	15	nt	nt	5	1901	nt	nt	nt
CCCc1cc(NC(=O)CCl)n(-c2ccccc2)n1	0	7	1856	1662	6	1683	nt	nt	nt
